# These entries were drawn from the full list.
# LmPK act – qHTS Assay for Activators of Leishmania Mexicana Pyruvate Kinase (LmPK). 290,000 tested, under 10 active. purified LmPK, Kinase-Glo ATP luminescence, 1 h. activity change, negative = inhibition, % at 57.5 µM. AID 1722, 2009; calls by dose curve
# Target sequence (Q27686 whole entry, looked up): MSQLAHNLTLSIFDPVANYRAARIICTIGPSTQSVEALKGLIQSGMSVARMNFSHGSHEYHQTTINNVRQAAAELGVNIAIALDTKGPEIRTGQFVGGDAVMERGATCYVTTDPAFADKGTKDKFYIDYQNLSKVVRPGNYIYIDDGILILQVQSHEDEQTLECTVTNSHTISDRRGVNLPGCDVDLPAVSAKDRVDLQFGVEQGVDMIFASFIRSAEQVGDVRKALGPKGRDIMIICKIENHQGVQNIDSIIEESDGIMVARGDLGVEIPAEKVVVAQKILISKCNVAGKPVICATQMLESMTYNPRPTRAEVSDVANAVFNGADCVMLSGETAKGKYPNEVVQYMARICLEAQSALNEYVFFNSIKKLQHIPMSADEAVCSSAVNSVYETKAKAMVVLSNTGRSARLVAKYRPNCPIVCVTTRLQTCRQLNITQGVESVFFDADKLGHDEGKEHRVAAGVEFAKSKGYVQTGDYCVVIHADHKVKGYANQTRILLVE
#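 Coupled luminescent assay: ATP produced by LmPK (0.1 nM) from ADP (0.1 mM, ~10-fold below Km) and PEP (0.5 mM, at Km) after 1 h RT, detected with Kinase-Glo. Data scaled between no-enzyme and uninhibited controls.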
# Starred values were filed as active, the others as inactive; [ ] = remark or other dose.
SMILES,LmPK act
C/C(=N\NC(=O)c1ccccc1NC(=O)c1ccc(Cl)cc1)c1ccncc1,-40
Cn1nc(C(=O)Nc2nc3ccc(S(C)(=O)=O)cc3s2)ccc1=O,-58
Cc1ccccc1C(=O)O/N=C(\N)c1ccncc1,-36
S=c1[nH]nc(COc2ccc(Cl)cc2)n1-c1ccccc1,-36
COc1cc(Cl)c(C)cc1NC(=O)COC(=O)c1cc[n+]([O-])cc1,-81
Cc1ccnc(NC(=O)c2cc3ccccc3oc2=O)c1,-81
Cc1ccc(Nc2nnc(SCC(=O)NCCN3C(=O)CSC3=O)s2)cc1C,-37
Cn1c(=O)[nH]c(=O)c2c1[nH]c(=S)n2Cc1ccc(Cl)cc1,-50
CC1(C)CCN2CCC(C)(C)c3c(O)ccc1c32,-57
C=CCn1c(-c2sc3nc(C)cc(C)c3c2N)n[nH]c1=S,-50
O=C(Nc1ccccc1)Nc1ccc(C(=O)N2CCOCC2)cc1,-86
S=C(Nc1ccc2nsnc2c1)N1CCCC1,-59
COc1ccc(/C=C/C(=O)c2cc3c(cc2N)OCO3)cc1,-34
CN=c1scc(-c2ccc(F)cc2)n1/N=C/c1ccc(O)c(O)c1,-54
Cc1cc(C)n(C2=NS(=O)(=O)c3ccccc32)n1,-93
O=C1C=CC(=O)N1c1cccc(-c2ccccc2)c1,-41
O=C(COc1ccc2c(c1)OCO2)Nc1nccs1,-85
CC(C)S(=O)(=O)c1csc(C(=O)Nc2ccc(F)cc2)c1N,-83
CCN1/C(=C2\C(=O)N(C)C(=S)N2C)C=Cc2cc(C)ccc21,-61
CSCCC1NC(=S)N(Cc2ccccc2)C1=O (stereo not drawn),-50
c1ccc(-c2ccc(-c3nccc4ccccc34)[nH]2)cc1,-60
O=C(O)C1Nc2c(O)cc(Cl)c([N+](=O)[O-])c2C2C=CCC12 (stereo not drawn),-31
O=C(COC(=O)c1cccnc1Cl)c1ccc(OC(F)F)cc1,-66
CSC(=NNC(=O)c1ccc(O)cc1)SC,-41
CC(=O)C(C(C)=O)c1c(Cl)c(O)c(O)c2c(C(=O)c3ccccc3)coc12,-68
SMILES,LmPK act
CSc1ccc(/C=N/NC(=O)c2cccc(O)c2)cc1,-65
Fc1ccc(OCc2nc3ccccc3s2)cc1,-56
C/C(=N/OC(=O)c1ccccc1)c1oc(C)nc1C,-40
O=C(Nc1ccc(OCc2ccccc2)cc1)Nc1ccccc1C(=O)NCCCN1CCOCC1,-100
COC1=C/C(=C/c2c(O)c(C#N)c3ccccn23)C=CC1=O,-50
O=C(O)c1ccc(N2Cc3ccccc3C2)cc1O,-62
CCC(=O)Nc1ccc(NC(=O)c2ccccc2)nc1,-51
O=C(Nc1ccccc1C(=O)N/N=C/c1ccco1)c1ccc(F)cc1,-73
CC(C)Cn1c(-c2csc3c2CCCC3)n[nH]c1=S,-102
COc1cc([N+](=O)[O-])ccc1N/C=C/C(=O)c1cccs1,-34
CC(C)(C)c1cc(-c2n[nH]c(=S)n2-c2ccccc2F)n[nH]1,-107
CCn1c(-c2cc3c(C(F)(F)F)nn(C)c3s2)n[nH]c1=S,-42
S=c1[nH]nc(C2CCCCC2)n1Cc1ccccc1,-55
Cc1cc2nc(-c3cccnc3SCC(=O)NC3CC3)[nH]c2cc1C,-75
Cc1ccc(-n2c(-c3cc(C)n(C)n3)n[nH]c2=S)cc1,-38
O=C1C=CC(=O)N1N(c1ccccc1)c1ccccc1,-46
Cc1ccccc1-c1n[nH]c(=S)n1/N=C/c1c(C)nn(-c2ccccc2)c1C,-21
O=C(NC(=S)N1CCOCC1)c1cc2ccccc2o1,-31
Cc1nc(-c2ccc([N+](=O)[O-])cc2)sc1C(=O)O,-68
N/C(=N\OC(=O)CCC1CCCC1)c1ccccn1,-54
Cc1c(Cl)c(-c2n[nH]c(=S)n2-c2ccc(F)cc2)nn1C,-31
O=C(NNc1cc(Br)c(O)c(Br)c1)c1ccccc1,-38
N/C(=N\OC(=O)C1CCCCC1)c1ccccn1,-64
Cc1ccn2cc(-c3cccc([N+](=O)[O-])c3)nc2c1,-74
CC/C(C)=N/Nc1nc(-c2cc3cccc(OC)c3oc2=O)cs1,-39
SMILES,LmPK act
Cc1ccccc1/C(N)=N/OC(=O)c1cccs1,-54
N#Cc1c(Cl)c(Cl)c2nnc(-c3ccc(Br)cc3)n2c1Cl,-48
Cc1ccc(C)c(-n2cc[nH]c2=S)c1,-38
CCSc1nn2c(=O)c3ccccc3nc2s1,-35
Cc1cc(C(=O)Nc2ccccc2)oc1C,-63
CCc1cc2cc(C)cc(C)c2[nH]c1=S,-32
CCOC(=O)Cc1ccc2sc(-c3ccccc3)nc2c1,-77
O=C(Nc1cccnc1)c1cc(-c2ccc3c(c2)OCO3)on1,-33
CCOc1ccc(-n2cc(-c3ccc(OC)c(OC)c3)[nH]c2=S)cc1,-41[11.5 µM]
COc1ccc(C2CC(C)(c3ccc(OC)cc3OC)Nc3ccccc3N2)c(OC)c1 (stereo not drawn),-37
Cn1nc(C(=O)Nc2ccc3c(c2)OCCO3)cc1C(=O)O,-45
O=C(Nc1ccc(N2CCCCC2)cc1)c1ccccn1,-100
COc1cc(/C=C2\SC(=Nc3ccc(Cl)c(C(=O)O)c3)NC2=O)c(Br)c(Br)c1O,-30
CCCn1nnc(NC(=S)NC(=O)c2cccs2)n1,-70
CC(C)Cc1cc(CN2CCC(CO)(Cc3cccc(C(F)(F)F)c3)CC2)[nH]n1,-34
S=c1[nH]nc(Cc2cccs2)n1-c1ccccc1Cl,-81
